{"source": "the supplement of paper PMC11417369", "note": "± gives the standard deviation of the averaged measurements. Over roughly 25,000 sequences, “ln(normalized median fluorescence intensity)” has its median near 8.9; the highest 2% begin near 10. The list comes from a sample in which the highest values are over-represented; it also holds similar and randomly drawn sequences."}
{"test_system": "PfAP2-LT AP2 domain (GST-tagged)", "experiment": "gcPBM binding intensity (ln(normalized median fluorescence intensity)); higher = stronger DNA binding", "procedure,_shortened": "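Using an Agilent 4 × 180k array, primer-extended double-stranded 36-bp intergenic genomic probes and negative controls were exposed for 1 h to GST-fused P. falciparum DNA-binding domains expressed in E. coli. Binding was carried out in 1× PBS with 1% milk, 0.2 mg/ml BSA, 0.5% salmon testes DNA and 0.03% Triton X-100, and protein was detected with Alexa488 anti-GST antibody and a 488 nm scan. Binding intensity is the highest Masliner-normalised natural-log median intensity across replicate spots of either probe orientation.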"}
{"sequence": "ATTATATATATATATACACACACATATATATATATA [CACACA_site8373]", "gcPBM binding intensity (ln)": "9.47 ± 0.25"}
{"sequence": "ATGTACCTATTTCATACACACACACCCACAAACAAA [CACACA_site8232]", "gcPBM binding intensity (ln)": "9.66 ± 0.16"}
{"sequence": "TATATAAATATACACCCACACACATATATATATATA [CACACA_site9247]", "gcPBM binding intensity (ln)": "9.61 ± 0.28"}
{"sequence": "AATGAACTCACGAGCACACACACACCGATATATATA [CACACA_site4710]", "gcPBM binding intensity (ln)": "10.1 ± 0.35"}
{"sequence": "AGAAAAAAATAATGTACACACACATATATGTTTATA [CACACA_site7946]", "gcPBM binding intensity (ln)": "9.14 ± 0.36"}
{"sequence": "CATACATACAAACACACACACATATATATATATATA [CACACA_site43]", "gcPBM binding intensity (ln)": "10.16 ± 0.042"}
{"sequence": "AAAAAAAAAAAAAAAACACACACATACACCCAAAAA [CACACA_site7910]", "gcPBM binding intensity (ln)": "9.78 ± 0.23"}
{"sequence": "AACTATTACTTTCTTTCACACATTTTTTTTTTTTTT [CACACA_site5355]", "gcPBM binding intensity (ln)": "8.94 ± 0.59"}
{"sequence": "TATATATATGGACACACACACACATATATATATATA [CACACA_site6121]", "gcPBM binding intensity (ln)": "10.3 ± 0.23"}
{"sequence": "CATTAAACCGTGGGAGCACACACACCCACCCACCCA [CACACA_site8000]", "gcPBM binding intensity (ln)": "9.57 ± 0.2"}
{"sequence": "CAAAAAAACAAACACACACACACACCGATATATATA [CACACA_site9218]", "gcPBM binding intensity (ln)": "10.1 ± 0.23"}
{"sequence": "TAAAATATAGAAAATTTTATTAAATATAAAAAAATA [CACACA_negctrl_site1441]", "gcPBM binding intensity (ln)": "8.28 ± 0.47"}
{"sequence": "TTCAACGTTTTGGAATGTACAGAAAGGTATCCATCA [XGTACX_site179]", "gcPBM binding intensity (ln)": "8.62 ± 0.42"}
{"sequence": "AGGAAAAAAGAAAAAACACACATAAATATATATATA [CACACA_site3085]", "gcPBM binding intensity (ln)": "9.11 ± 0.38"}
{"sequence": "CATATAAAAAGACACACACACACATATATATATATA [CACACA_site940]", "gcPBM binding intensity (ln)": "9.92 ± 0.31"}
{"sequence": "ACTAAAAGGCTTAAATGTACATATTATATATATATA [XGTACX_site5897]", "gcPBM binding intensity (ln)": "8.89 ± 0.42"}
{"sequence": "CTTATGTTTTTTAAGTGTACATATTATACGTATTAT [XGTACX_site1176]", "gcPBM binding intensity (ln)": "9.02 ± 0.42"}
{"sequence": "TTTTTTTTTTTTTGTGCATGTAGATTTATTGTTATA [TGCATGCA_site582]", "gcPBM binding intensity (ln)": "8.79 ± 0.39"}
{"sequence": "TGTAAGTTGATATAATGTACATGTTTGATTTTTTTT [XGTACX_site7687]", "gcPBM binding intensity (ln)": "8.71 ± 0.47"}
{"sequence": "GGAAAAAAATATAAAAGTACTTTTTATTTATTTTAT [XGTACX_site7418]", "gcPBM binding intensity (ln)": "8.4 ± 0.51"}
{"sequence": "CGTTTATTAAACTTGACACACACACCCCCACATATA [CACACA_site8151]", "gcPBM binding intensity (ln)": "9.975 ± 0.064"}
{"sequence": "AAAAAAAAAAAACATACACACAAATATATACATACA [CACACA_site4011]", "gcPBM binding intensity (ln)": "9.15 ± 0.33"}
{"sequence": "TTTATTAAACTTGACACACACACACCCACATATATA [CACACA_site760]", "gcPBM binding intensity (ln)": "9.8 ± 0.28"}
{"sequence": "AATAGAACAAATAAAACACACACATATATATATATA [CACACA_site8893]", "gcPBM binding intensity (ln)": "9.76 ± 0.37"}
{"sequence": "AAAAGAAAAAGAAAAACACACATAAATATAAATATA [CACACA_site1879]", "gcPBM binding intensity (ln)": "8.93 ± 0.64"}
{"sequence": "GAATATTAAACAAACACACACACATATATTTATATA [CACACA_site7563]", "gcPBM binding intensity (ln)": "9.73 ± 0.27"}
{"sequence": "CAAAGGGAAATTAACACACACATATATATATATATA [CACACA_site2453]", "gcPBM binding intensity (ln)": "10.3 ± 0.2"}
{"sequence": "AGTCTTTTACATTGCACACACATTTCTTTCCTTTTG [CACACA_site2988]", "gcPBM binding intensity (ln)": "9.61 ± 0.36"}
{"sequence": "CAATATAAAAAACACACGCACACAAAAAAAAAAAAA [CACACA_site3521]", "gcPBM binding intensity (ln)": "9.46 ± 0.42"}
{"sequence": "TTTTCTTCATAAATGCTGCACTGGTTTAAGCATGAT", "gcPBM binding intensity (ln)": "8.6 ± 0.46"}
{"sequence": "TACTTATTGTGATACTTATATTATTTTATGATTAAA [XGTACX_negctrl_site353]", "gcPBM binding intensity (ln)": "8.5 ± 0.42"}
{"sequence": "CATATATACGCATACACACACACACCCACACCCACA [CACACA_site1725]", "gcPBM binding intensity (ln)": "10.16 ± 0.05"}
{"sequence": "CAAACACCCAAACACACACACACATACATACATACA [CACACA_site8044]", "gcPBM binding intensity (ln)": "9.98 ± 0.15"}
{"sequence": "TATATATATGGACACACACACATATATATATATTTT [CACACA_site5409]", "gcPBM binding intensity (ln)": "9.67 ± 0.23"}
{"sequence": "AAAAAAAAAAAAAACACACACACACCCATACAAAAT [CACACA_site1446]", "gcPBM binding intensity (ln)": "10.12 ± 0.064"}
{"sequence": "AAAAAATTCATATATACACACACGCACATATATATA [CACACA_site4226]", "gcPBM binding intensity (ln)": "9.53 ± 0.13"}
{"sequence": "AATGAACAGACGAGCACACACACACCCATATATATA [CACACA_site1018]", "gcPBM binding intensity (ln)": "10.1 ± 0.16"}
{"sequence": "TAACAAATATTATTTTGTACATAATATATATATATA [XGTACX_site6898]", "gcPBM binding intensity (ln)": "8.6 ± 0.32"}
{"sequence": "CACATACAGATATATACACACAAATATAAATACACA [CACACA_site6512]", "gcPBM binding intensity (ln)": "9.52 ± 0.4"}
{"sequence": "TGCACGCACAGACACACACACAACTAAAAAATAATG [CACACA_site7250]", "gcPBM binding intensity (ln)": "9.54 ± 0.49"}
{"sequence": "TTCTATTTTAATATCTGTACATAATAAAGATCCATT [XGTACX_site1142]", "gcPBM binding intensity (ln)": "8.46 ± 0.49"}
{"sequence": "ATTCTACACCCACATACACACATATATATATATATA [CACACA_site3426]", "gcPBM binding intensity (ln)": "10 ± 0.085"}
{"sequence": "CATATACACGAACACACACACATATAAATAAATATA [CACACA_site6379]", "gcPBM binding intensity (ln)": "9.74 ± 0.29"}
{"sequence": "ATATATATATAAATATGTACATATATACATATATAC [XGTACX_site2374]", "gcPBM binding intensity (ln)": "8.89 ± 0.23"}
{"sequence": "TACAAATATATATGCACACACATATCTGTATATGTG [CACACA_site5663]", "gcPBM binding intensity (ln)": "9.58 ± 0.26"}
